Measurements from PubChem BioAssay (NCATS).
Results filed as inconclusive are left out. Values without a mark were called inactive. Calls of active or inactive are those of the source. Calls come from the whole dose curve; as a rule, active = well fitted cell-killing curve with a large enough effect; inconclusive = small, poorly fitted or top-dose-only effect; inactive = flat fitted curve, though single readings scatter.

assay: Cell Viability - H-4-II-E (AID 543); conditions: H-4-II-E rat hepatoma viability; series mostly up to 92.2 µM; activity change, negative = cytotoxic: at the top concentration; note: nearly all actives have a fitted effect of over 35% in size
From the text: NIH Chemical Genomics Center [NCGC]
NIH Molecular Libraries Screening Centers Network [MLSCN]
National Institutes of Environmental Health Sciences [NIEHS]
National Toxicology Program [NTP]
We have developed a 1536-well cell-based assay for quantitative high throughput screening (qHTS) against a number of cell lines to determine in vitro cytotoxicity of small molecules. This particular assay uses the H-4-II-E cell line which is derived from rat hepatoma.
NCGC Assay Protocol Summary:
The CellTiter-Glo luminescent cell viability assay (Promega) is a homogeneous method to measure the number of viable cells in culture. The end point readout of this assay is based on quantitation of intracellular ATP, an indicator of metabolic activity, using the luciferase reaction. Luciferase catalyzes the oxidation of beetle Luciferin to oxyluciferin and light in the presence of ATP. The luminescent signal is proportional to amount of ATP present.
Using the CellTiter-Glo luminescent cell viability assay, the amount of cellular ATP was measured in the H-4-II-E cell line with complete culture medium following compound treatment for 40 hours. The assay was performed in opaque white Kalypsys 1536-well plates. In the screen, tamoxifen and doxorubicin were used as positive controls. Library compounds were measured for their ability to cause acute toxicity in the cell line, as reflected by a decrease in intracellular ATP levels, in a concentration-dependent manner. […] AC50 values were determined from concentration-response data modeled with the standard Hill equation.
qHTS protocol fo CellTiter Glo H-4-II-E cellular assay
[Step] [Parameter] [Value] [Description]
1. Reagent; 5 uL; 1500 H-4-II-E cells/well
2. Time; 5 hr; 37 °C incubation
4. Controls; 23 nL; Tamoxifen 0.34 uM to 100 uM & Doxorubicin 0.02 nM to 100 uM
5. Time; 40 hr; 37 °C incubation
6. Reagent; 5 uL; CellTiter Glo reagent
7. Time; 20 min; Room Temperature
8. Detection; Luminescence; Viewlux plate reader
Keywords: cell viability, cytotoxicity, H-4-II-E cell line, luminescence, NTPHTS, NTPHTS_NCGC, NIEHS, EPA, DSSTox, MLSMR, MLSCN, NIH Roadmap, qHTS, NCGC
% is set by controls: 0 for no effect and ±100 for the full control effect; potency is the fitted concentration of half-maximal effect.

Row | Compound | activity change, negative = cytotoxic | Potency
1 | OCCBr | -3.6% | –
2 | CCN(CC)N=O | 0.149% | –
3 | COC(=O)Nc1nc2ccccc2[nH]1 | – | 3.98 µM (active)
4 | C=C(Cl)CCl | 0.576% | –
5 | C=CCBr | 2.35% | –
6 | ClCC(Br)CBr (stereo not given) | 3.29% | –
7 | O=[N+]([O-])c1cccc(CCl)c1 | – | 50.1 µM (active)
8 | O=[N+]([O-])CCO | -7.26% | –
9 | ClC(Cl)(Cl)C(Cl)(Cl)Cl | -1.89% | –
10 | Oc1c(Cl)cccc1Cl | -13.9% | –
11 | O=NN1CCCCC1 | -7.24% | –
12 | Oc1ccc(Cl)c(Cl)c1 | -26.3% | –
13 | ClC(Cl)C(Cl)Cl | 0.164% | –
14 | O=Cc1ccc(Cl)cc1Cl | -0.685% | –
15 | C=CC(=O)OCC(CC)CCCC (stereo not given) | -6.26% | –
16 | O=S(=O)(Cl)c1ccccc1 | -12.1% | –
17 | Nc1ccc(Cc2ccc(N)cc2)cc1 | -4.34% | –
18 | Nc1cc(Cl)cc(C(=O)O)c1Cl | -4.9% | –
19 | Cc1ccc(OP(=O)(Oc2ccc(C)cc2)Oc2ccc(C)cc2)cc1 | -26% | –
20 | C=CCOCC1CO1 (stereo not given) | -1.14% | –

Row | Compound | activity change, negative = cytotoxic | Potency
21 | CSSC | -11.2% | –
22 | CCCCOCC1CO1 (stereo not given) | -11.2% | –
23 | C=CC=O | 2.53% | –
24 | CCCCOC(=O)c1ccccc1N | -4.29% | –
25 | COc1ccccc1N | 2.17% | –
26 | CCOC(=O)CBr | 0.129% | –
27 | [C-]1=CC=CC1.[C-]1=CC=CC1.[Cl-].[Cl-].[Ti+4] | -28.3% | –
28 | ClCc1ccccn1 | -2.55% | –
29 | Clc1cccc(Cl)c1Cl | -1.25% | –
30 | Nc1ccc(-c2ccccc2)cc1 | -15.8% | –
31 | Nc1ccc([N+](=O)[O-])cc1[N+](=O)[O-] | – | 20 µM (active)
32 | O=C(O)CCl | -5.67% | –
33 | Cl/C=C/Cl | -11.3% | –
34 | Clc1cccc(Cl)c1 | -1.79% | –
35 | N#CC(Cl)(Cl)Cl | 4.18% | –
36 | S=c1[nH]c2ccccc2[nH]1 | -8.38% | –
37 | C/C=C/C=O | 2.66% | –
38 | FC(Cl)(Cl)Cl | -4.89% | –
39 | CCOP(=S)(OCC)SCCSCC | 2.12% | –
40 | O=C(Cl)c1ccccc1F | -14.6% | –
